# Reference: PubChem BioAssay (Tox21)
# Unmarked numbers belong to inactive results. Results filed as inconclusive are left out. A call without a number means that no potency is given here. Activity calls are given as the source filed them. Calls follow the shape of the full dose curve.
# Tests used:
# [1] = target: Acetylcholinesterase (Homo sapiens) (UniProt P22303); assay: Acetylcholinesterase (AChE) small molecule antagonists: colormetric cell-based qHTS assay (AID 1347395); also: nearly all actives have a fitted effect of over 30% in size; also: potency is read from the fitted curve at half-maximal effect
# Sequence of Acetylcholinesterase (Homo sapiens) (P22303 whole entry, looked up): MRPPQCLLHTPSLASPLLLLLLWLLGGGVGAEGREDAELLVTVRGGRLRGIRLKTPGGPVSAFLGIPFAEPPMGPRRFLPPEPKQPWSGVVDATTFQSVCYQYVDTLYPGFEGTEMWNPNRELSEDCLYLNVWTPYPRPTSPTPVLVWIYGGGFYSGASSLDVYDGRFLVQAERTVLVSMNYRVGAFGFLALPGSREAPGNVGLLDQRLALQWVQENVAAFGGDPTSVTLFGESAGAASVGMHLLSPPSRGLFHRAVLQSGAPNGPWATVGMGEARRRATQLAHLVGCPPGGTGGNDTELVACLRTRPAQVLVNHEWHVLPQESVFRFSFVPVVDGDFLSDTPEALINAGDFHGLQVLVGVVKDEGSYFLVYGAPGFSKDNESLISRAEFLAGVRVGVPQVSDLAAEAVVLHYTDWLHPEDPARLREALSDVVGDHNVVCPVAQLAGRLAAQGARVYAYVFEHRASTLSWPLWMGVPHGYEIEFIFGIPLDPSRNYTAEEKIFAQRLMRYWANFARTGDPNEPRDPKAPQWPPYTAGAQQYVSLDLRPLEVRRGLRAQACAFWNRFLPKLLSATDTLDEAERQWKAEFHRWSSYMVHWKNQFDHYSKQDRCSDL
# Summary of the method: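 SH-SY5Y cells; cpd 30 min 37 C; + DTNB/acetylthiocholine, 90 min 37 C; colorimetric thiocholine read; qHTS.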
# [2] = target: Acetylcholinesterase (Homo sapiens) (UniProt P22303); assay: Acetylcholinesterase (AChE) small molecule antagonists: enzyme-based qHTS assay (AID 1347397); details: Potency: AChE enzyme activity inhibition; outcome: AChE enzyme activity inhibition; also: nearly all actives have a fitted effect of over 55% in size; also: potency is read from the fitted curve at half-maximal effect
# Summary of the method: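 Tox21 library chemicals are tested in qHTS format against recombinant human AChE. The enzyme, dispensed at 50 mU/mL, sits with compound for 30 min at room temperature. A DTNB–acetylthiocholine cocktail follows, and colour is read after 10 min.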
# [3] = target: Acetylcholinesterase (Homo sapiens) (UniProt P22303); assay: Acetylcholinesterase (AChE) small molecule antagonists: fluorescence cell-based qHTS assay (AID 1347398); details: Potency: AChE activity; outcome: AChE activity; also: nearly all actives have a fitted effect of over 50% in size; also: potency is read from the fitted curve at half-maximal effect
# Summary of the method: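 Cellular AChE inhibition: SH-SY5Y cells treated with test chemical for 30 min at 37 C, then acetylthiocholine hydrolysis followed over 40 min at room temperature via thiocholine-reactive Thiolite Green fluorescence (490/520 nm).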
# [4] = target: Acetylcholinesterase (Homo sapiens) (UniProt P22303); assay: Acetylcholinesterase (AChE) small molecule antagonists: enzyme-based qHTS assay with human liver microsomes (AID 1347399); details: Potency: qHTS inhibition; outcome: qHTS inhibition; also: nearly all actives have a fitted effect of over 60% in size
# Summary of the method: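 Recombinant human AChE (50 mU/mL in the enzyme mix) and human liver microsomes (0.25 mg/mL final) were preincubated with compound and NADPH (0.25 mg/mL final) for 30 min at 37 C. Acetylthiocholine/DTNB was then added; thiocholine was read colorimetrically after 10 min at room temperature.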
compound,measurement,setting,value
CC(O)CN(CCCN(C)C)CCCN(C)C (stereo not given),Potency,[1],inactive
same,Potency,[2],inactive
same,Potency,[3],inactive
same,Potency,[4],inactive
SC1CCCCC1,Potency,[1],inactive
same,Potency,[2],inactive
same,Potency,[3],inactive
same,Potency,[4],inactive
CC1=NN(c2cccc(S(=O)(=O)O)c2)C(=O)C1,Potency,[1],inactive
same,Potency,[2],inactive
same,Potency,[3],inactive
same,Potency,[4],inactive
O=C1N(c2ccccc2)c2ccccc2C1(Cc1ccncc1)Cc1ccncc1,Potency,[1],inactive
same,Potency,[2],inactive
same,Potency,[3],inactive
same,Potency,[4],inactive
Nc1nnc(-c2ccc([N+](=O)[O-])o2)o1,Potency,[1],inactive
same,Potency,[2],inactive
same,Potency,[3],inactive
same,Potency,[4],inactive
CCCCCCCCC(CO)CCCCCC (stereo not given),Potency,[1],inactive
same,Potency,[2],inactive
same,Potency,[3],inactive
same,Potency,[4],inactive
CC(=O)c1cccnc1,Potency,[1],inactive
same,Potency,[2],inactive
same,Potency,[3],inactive
same,Potency,[4],inactive
CCCC(=O)OC/C=C(\C)CCC=C(C)C,Potency,[1],inactive
same,Potency,[2],inactive
same,Potency,[3],inactive
same,Potency,[4],inactive
NC(=O)Nc1ccc(Cl)cc1,Potency,[1],inactive
same,Potency,[2],inactive
same,Potency,[3],inactive
same,Potency,[4],inactive
Cc1nc(-c2ccc(Cl)cc2)oc1COC(C)(C)C(=O)O,Potency,[1],inactive
same,Potency,[2],inactive
same,Potency,[3],inactive
same,Potency,[4],inactive
COc1cc(C(=O)OCCCN2CCCN(CCCOC(=O)c3cc(OC)c(OC)c(OC)c3)CC2)cc(OC)c1OC,Potency,[1],inactive
same,Potency,[2],inactive
same,Potency,[3],inactive
same,Potency,[4],inactive
CCCCC(CC)COCCO (stereo not given),Potency,[1],inactive
same,Potency,[2],inactive
same,Potency,[3],inactive
same,Potency,[4],inactive
Cc1ccc(C=O)s1,Potency,[1],inactive
same,Potency,[2],inactive
same,Potency,[3],inactive
same,Potency,[4],inactive
CCCC1CCC(=O)CC1,Potency,[1],inactive
same,Potency,[2],inactive
same,Potency,[3],inactive
same,Potency,[4],inactive
CCCCOc1ccc(C(=O)CCN2CCCCC2)cc1,Potency,[1],12.3 µM (active)
same,Potency,[2],27.5 µM (active)
same,Potency,[3],12.3 µM (active)
same,Potency,[4],inactive
Cc1cn[nH]c1,Potency,[1],inactive
same,Potency,[2],inactive
same,Potency,[3],inactive
same,Potency,[4],inactive
Brc1cc(-c2ccc(Br)c(Br)c2Br)cc(Br)c1Br,Potency,[1],inactive
same,Potency,[2],inactive
same,Potency,[3],inactive
same,Potency,[4],inactive
COc1cc(NS(=O)(=O)c2ccc(N)cc2)nc(C)n1,Potency,[1],inactive
same,Potency,[2],inactive
same,Potency,[3],inactive
same,Potency,[4],inactive
CCCCCCCCCCCCCCCCN(C)C,"activity, negative = inhibition",[1],-4.82% [at 10.5 µM]
same,"activity change, negative = inhibition",[2],-0.395% [at 10.5 µM]
same,"activity change, negative = inhibition",[3],-5.81% [at 10.5 µM]
same,"activity change, negative = inhibition",[4],-0.307% [at 10.5 µM]
CCCC(c1cc(C(C)(C)C)c(O)cc1C)c1cc(C(C)(C)C)c(O)cc1C,Potency,[1],inactive
same,Potency,[2],inactive
same,Potency,[3],inactive
same,Potency,[4],inactive
Cc1ccc(N(CCO)CCO)cc1,Potency,[1],inactive
same,Potency,[2],inactive
same,Potency,[3],inactive
same,Potency,[4],inactive
COC(=O)CCCCCCCCC(=O)OC,Potency,[1],inactive
same,Potency,[2],inactive
same,Potency,[3],inactive
same,Potency,[4],inactive
COCCO,Potency,[1],inactive
same,Potency,[2],inactive
same,Potency,[3],inactive
same,Potency,[4],inactive
OCC(CO)N[C@H]1C[C@](O)(CO)[C@@H](O)[C@H](O)[C@H]1O,Potency,[1],inactive
same,Potency,[2],inactive
same,Potency,[3],inactive
same,Potency,[4],inactive
CCOC(=O)/C=C(C)/C=C/C=C(C)/C=C/c1c(C)cc(OC)c(C)c1C,Potency,[1],inactive
same,Potency,[2],inactive
same,Potency,[3],inactive
same,Potency,[4],inactive
O=[N+]([O-])c1cncn1CCN1CCOCC1,Potency,[1],inactive
same,Potency,[2],inactive
same,Potency,[3],inactive
same,Potency,[4],inactive
CCCCCN(CCCCC)C(=O)C(CCC(=O)O)NC(=O)c1ccc(Cl)c(Cl)c1 (stereo not given),Potency,[1],inactive
same,Potency,[2],inactive
same,Potency,[3],inactive
same,Potency,[4],inactive
CCCCCCCCCCCCCc1ccccc1,Potency,[1],inactive
same,Potency,[2],inactive
same,Potency,[3],inactive
same,Potency,[4],inactive
N=C(N=C(N)N)N1CCOCC1,Potency,[1],inactive
same,Potency,[2],inactive
same,Potency,[3],inactive
same,Potency,[4],inactive
CCc1cc(S(=O)(=O)O)c2cc(C(C)C)cccc1-2,Potency,[1],inactive
same,Potency,[2],inactive
same,Potency,[3],inactive
same,Potency,[4],inactive
COC(=O)C(C)(C)C,Potency,[1],inactive
same,Potency,[2],inactive
same,Potency,[3],inactive
same,Potency,[4],inactive
O=C1C=CC(=O)N1c1cccc(N2C(=O)C=CC2=O)c1,Potency,[1],inactive
same,Potency,[2],inactive
same,Potency,[3],44.8 µM (active)
same,Potency,[4],inactive
CCOC(=O)CC,Potency,[1],inactive
same,Potency,[2],inactive
same,Potency,[3],inactive
same,Potency,[4],inactive
C[C@H](CN1CCCC1)C(=O)c1ccc(C(F)(F)F)cc1,Potency,[1],inactive
same,Potency,[2],inactive
same,Potency,[3],inactive
same,Potency,[4],inactive
C=C(C)C1CCC(C)(O)CC1 (stereo not given),Potency,[1],inactive
same,Potency,[2],inactive
same,Potency,[3],inactive
same,Potency,[4],inactive
C/C(=C\C(C)CC(C)CC(C)C)C1CC(=O)OC1=O (stereo not given),Potency,[1],inactive
same,Potency,[2],inactive
same,Potency,[3],inactive
same,Potency,[4],inactive
O=C(OCc1ccccc1)C(=O)OCc1ccccc1,Potency,[1],inactive
same,Potency,[2],inactive
same,Potency,[3],inactive
same,Potency,[4],inactive
O=C1C(O)=C(O)C(=O)C(O)=C1O,Potency,[1],inactive
same,Potency,[2],inactive
same,Potency,[3],inactive
same,Potency,[4],inactive
Nc1ccc(C(=O)O)c(O)c1,Potency,[1],inactive
same,Potency,[2],inactive
same,Potency,[3],inactive
same,Potency,[4],inactive
O=Cc1cc(O)ccc1Br,Potency,[1],inactive
same,Potency,[2],inactive
same,Potency,[3],inactive
same,Potency,[4],inactive
CCN(CC)CCNC(=O)COc1ccc(Cl)cc1,Potency,[1],inactive
same,Potency,[2],inactive
same,Potency,[3],inactive
same,Potency,[4],inactive
N#CCc1ccccc1[N+](=O)[O-],Potency,[1],inactive
same,Potency,[2],inactive
same,Potency,[3],inactive
same,Potency,[4],inactive
CCCCCCC#CC(=O)OC,Potency,[1],inactive
same,Potency,[2],inactive
same,Potency,[3],inactive
same,Potency,[4],inactive
C[C@H]1NCc2cc(-c3ccc4c(=O)c(C(=O)O)cn(C5CC5)c4c3OC(F)F)ccc21,outcome,[1],inactive
same,outcome,[2],inactive
same,outcome,[3],inactive
same,outcome,[4],inactive
CC(=O)O[C@@H]1CC2CCC1(C)C2(C)C (stereo not given in full),Potency,[1],inactive
same,Potency,[2],inactive
same,Potency,[3],inactive
same,Potency,[4],inactive
